Only some compounds are listed: those with a hit (about 11% of all), similar ones and a draw of the others.
HPGD inh = qHTS Assay for Inhibitors of HPGD (15-Hydroxyprostaglandin Dehydrogenase); 15-hydroxyprostaglandin dehydrogenase [NAD(+)] (Homo sapiens), P15428; purified HPGD, NADH fluorescence kinetic, PGE2 substrate; Potency, µM, most hits filed as inhibitors; 150,000 compounds, 4.3% hits; AID 894, 2007
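NADH formation kinetics: reaction with 30 uM PGE2 and 1 mM NAD+ (final), 20 nM enzyme, Tris-HCl pH 8 with Tween 20, after 15 min compound preincubation at room temperature. Fluorescence change, last versus first of five reads.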
ALDH1A1 inh = qHTS Assay for Inhibitors of Aldehyde Dehydrogenase 1 (ALDH1A1); Potency, µM (titrated, usually from 75.3 µM), hits mostly inhibitors; 220,000 compounds, 7.3% hits; Aldehyde dehydrogenase 1A1 (Homo sapiens), P00352; Purified ALDH1A1, NADH fluorescence, propionaldehyde substrate
Target sequence (P00352 whole entry, looked up): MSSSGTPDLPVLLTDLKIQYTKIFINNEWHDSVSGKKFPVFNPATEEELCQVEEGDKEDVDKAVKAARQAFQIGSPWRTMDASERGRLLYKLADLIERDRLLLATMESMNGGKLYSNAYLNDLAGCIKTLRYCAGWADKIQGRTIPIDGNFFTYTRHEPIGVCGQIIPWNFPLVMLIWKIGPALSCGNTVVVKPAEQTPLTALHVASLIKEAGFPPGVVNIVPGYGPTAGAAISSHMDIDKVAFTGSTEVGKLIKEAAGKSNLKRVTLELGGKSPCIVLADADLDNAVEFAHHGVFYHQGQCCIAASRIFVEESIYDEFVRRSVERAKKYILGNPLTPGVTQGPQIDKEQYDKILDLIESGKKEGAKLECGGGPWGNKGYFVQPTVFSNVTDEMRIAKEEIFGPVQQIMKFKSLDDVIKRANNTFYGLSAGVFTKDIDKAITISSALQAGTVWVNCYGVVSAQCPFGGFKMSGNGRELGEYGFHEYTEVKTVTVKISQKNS
KDM4E inh = qHTS Assay for Inhibitors of Human Jumonji Domain Containing 2E (JMJD2E) | Lysine-specific demethylase 4E (Homo sapiens), B2RXH2 | JMJD2E catalytic domain, FDH-coupled NADH fluorescence (FDH is formaldehyde dehydrogenase) | Potency, µM (titrated, usually from 57.1 µM), usual class: inhibitors | 230,000 compounds, 1.6% hits | AID 2147, 2009; also: nearly all actives have a fitted effect of over 50% in size
PNC assembly inh = High Content Assay for Compounds that inhibit the Assembly of the Perinucleolar Compartment | PC3M PTB-GFP, PNC prevalence imaging, 16 h; stronger effect = lower value | AID 2417, 2010 | 140,000 compounds, 3.1% hits | activity change (PNC), negative = inhibition, % at 10 µM;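 active = readout at or below -70, meaning at least 70% loss of cells showing the perinucleolar compartment, a nuclear body marking cancer cells; inconclusive = readout between -30 and a set limit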
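Read-out is percentage of cells bearing a perinucleolar compartment, from automated 20x imaging of fixed, Hoechst-stained PC3M PTB-GFP cells. Cells were seeded 4 h, then exposed 16 h to compound (23 nl of library stock) in duplicate plates.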
Hits are given with their value; i = inactive; ? = inconclusive; nt = not tested or not shown; ! = not confirmed by another sample; [ ] = remark or other dose. Unless noted, calls follow the shape of the dose curve; as a rule, active = well fitted inhibition curve with a large enough effect (not every such curve was filed as active); inconclusive = small, poorly fitted or top-dose-only effect, or another doubt; inactive = no such curve, though single readings can be large or run the other way.

SMILES | HPGD inh | ALDH1A1 inh | KDM4E inh | PNC assembly inh
COc1ccc(C(=O)/C=C/c2ccc(N3CCCCC3)c([N+](=O)[O-])c2)c(OC)c1 | i | 20µM | i | i
CC(C)CC(=O)NC(NC(=S)Nc1sc2c(c1C#N)CCCC2)C(Cl)(Cl)Cl (configuration not stated) | 14µM | 3.5µM | i | i
O=C(N/N=C/C1C(c2ccccc2)C1(Cl)Cl)c1cccc(Cl)c1 (configuration not stated) | i | 7.08µM | i | i
Cc1ccc2c(c1)NC(=O)C(CC(=O)NCc1ccc(F)cc1)O2 (configuration not stated) | i | i | i | i
Nc1nc2ccccc2[nH]1 | i | 20µM | nt | nt
COc1ccc(C2C(C(=O)c3ccco3)=C(O)C(=O)N2CCc2ccccc2)cc1OC (configuration not stated) | i | i | ? | i
CC(=O)N1CCC[C@@]2(CCN(c3ncccn3)C2)C1 | i | i | nt | nt
COc1cccc(N=C2CC(C)(C)CC(=O)/C2=C(/O)c2ccccc2)c1 | nt | ? | i | nt
O=C(CCS(=O)(=O)c1cccc2nonc12)N1CCCc2ccccc21 | i | 11µM | i | i
Cc1cccc(CCNC(=O)C2CCC(CNS(=O)(=O)c3cccs3)CC2)c1 (configuration not stated) | nt | 1.78µM | i | nt
O=C(CC1C(=O)NCCN1CC1CCCCC1)NCc1ccc(Cl)cc1 (configuration not stated) | nt | 20µM | i | nt
N=c1ccn2c(n1)OCC1C2O[C@@H](O)[C@H]1O (some centres not stated) | i | i | i | nt
O=c1c(Br)c(N2CCCC2)cnn1-c1ccccc1 | i | i | i | i
CC(=O)c1c(C)[nH]c(C(=O)CSc2nc3ccc(C)cc3[nH]2)c1C | i | 25µM | i | i
CC(NC(=O)C1CC=CCC1C(=O)O)C1CC2CCC1C2 (configuration not stated) | i | i | i | ?
COc1ccc2c(c1OC)C(=O)OC2CC(=O)c1ccc(O)c(O)c1 (configuration not stated) | ? | i | 14.1µM | i
CC(=O)Nc1ccc(S(=O)(=O)Oc2cccc(/C=N/N=C3/NC(=O)C(CC(=O)O)S3)c2)cc1 (configuration not stated) | nt | 7.5µM | i | nt
Cc1cc(=O)oc2c(OS(C)(=O)=O)c(OS(C)(=O)=O)ccc12 | i | i[13.5 µM] | nt | nt
CCCCn1c(SCC(=O)N2CCC(C)CC2)nc2ccsc2c1=O | i | 11µM | i | i
FC(F)(F)c1cccc(-c2nn[nH]n2)c1 | nt | i | i | nt
CSc1nc2c(cc1C#N)C(=O)CC(C)(C)C2 | nt | i | i | nt
c1cc(-c2nnc3n2CCCCC3)ccn1 | i | i | i | i
Cc1nc(NCCNC(=O)c2ccco2)c2c(C)c(C)sc2n1 | i | 14µM | ? | i
O=C(Nc1ccc(-n2nncc2-c2ccco2)cc1)c1cc2ccccc2oc1=O | i | i | i | i
Clc1ccc(C2CC(c3ccccc3)Nc3ncnn32)cc1 (configuration not stated) | i | i | i | i
SMILES | HPGD inh | ALDH1A1 inh | KDM4E inh | PNC assembly inh
OC(c1ccccc1)c1nc2ccccc2s1 (configuration not stated) | 16µM | i | i | i
COC(=O)CSc1nnc(C2COc3ccccc3O2)n1-c1ccccc1 (configuration not stated) | i | i | i | i
Oc1c(C(O)(c2ccccc2)c2ccc3ccccc3c2O)ccc2ccccc12 | ? | i[13.5 µM] | nt | nt
Cc1ccc(/C=C/C(=O)c2cc(Br)ccc2OC(=O)c2ccco2)cc1 | i | ? | i | ?
COc1cccc(Nc2ncc3nc(C)c(=O)n(C)c3n2)c1 | nt | i | nt | nt
COC(=O)[C@@]1(Cc2ccc(OC)cc2)[C@H]2c3cc(C(=O)N(C)C)n(C)c3C[C@H]2CN1C(=O)c1ccccc1 | i | i | i | nt
Cc1cccc(N(C)C(=O)CCS(=O)(=O)c2cccc3nonc23)c1 | i | ? | i | i
O=C(CSc1n[nH]c(=O)[nH]c1=O)NC1CC1 | nt | i | i | nt
Cc1c(NC(=O)CSc2ccc(Cl)cc2)cccc1-c1nc2cc(Cl)ccc2o1 | i | i | i | -113
CN(C)c1ccc(S(=O)(=O)N2CCCCC2)cc1NC(=O)COc1ccccc1F | nt | nt | i | nt
CNS(=O)(=O)/C=C/c1ccccc1 | nt | i | i | nt
COc1ccc(NC(=O)/C(=C\c2cc(OC)c(OC)cc2[N+](=O)[O-])NC(=O)c2ccccc2)cc1 | 32µM | i | i | i
O=C(CNCC1CCCO1)Nc1ccc(N2CCCCCC2)cc1 (configuration not stated) | i | 16µM | i | i
O=C(c1cccc(F)c1)N1CCC2(CCCN(c3ccc(-c4ccccc4)cc3)C2)CC1 | i | i | nt | nt
Clc1ccccc1CSc1nnc(-c2ccncc2)o1 | i | i | i | i
CCN(CC)C(=O)C1CCCN(c2ccccc2[N+](=O)[O-])C1 (configuration not stated) | nt | 13µM | i | nt
O=C(C1=NOC(CNc2ncc(C(F)(F)F)cc2Cl)C1)N1CCOCC1 (configuration not stated) | nt | i | i | nt
CCn1cc(Br)c(C(=O)Nc2ccc(Cl)cc2Cl)n1 | i | i | i | -113
O=C(COC(=O)Cn1cnc2ccccc21)Nc1ccc2c(c1)OCCO2 | i | 28µM | i | i
CC(C(=O)N1CCCCC1)n1sc2ccccc2c1=O (configuration not stated) | 3.5µM | i | i | i
CCOc1cc(/C=N/NC(=O)CNc2cccc(C)c2)ccc1OC(=O)c1ccccc1 | i | i | i | ?
CC(C)C(c1nnnn1C1CCCC1)N(C)C1CCCCC1 (configuration not stated) | i | 28.2µM | i | i
COCCNCC(=O)Nc1ccc(C)c(S(=O)(=O)N2CCCCC2)c1 | nt | i | ? | nt
O=C(Nc1ccc2nn(-c3ccccc3)nc2c1)c1ccco1 | ? | i | i | -100
COc1ccccc1NC(=O)CN1CCN(CC(=O)Nc2ccc3c(c2)OCO3)CC1 | i | 11µM | i | i
SMILES | HPGD inh | ALDH1A1 inh | KDM4E inh | PNC assembly inh
COc1ccc(CN2C(=O)c3c(c(C)n(C)c3C)C2C(=O)NC2CCC(C)CC2)cc1 (configuration not stated) | nt | 0.794µM | i | nt
Cc1nn(Cc2ccccc2)c(C)c1NC(=O)CSc1nnc(-c2cc(Cl)ccc2O)n1C | 28µM | ? | i | i
Cc1[nH]c(=O)[nH]c(=O)c1S(=O)(=O)Nc1ccc(Oc2ccccc2)cc1 | i | i | i | ?
CCC1(c2ccc(F)cc2)NC(=O)N(CC(=O)Nc2cc(S(=O)(=O)N(C)C)ccc2Cl)C1=O (configuration not stated) | nt | i | i | nt
COc1ccc(C2=NN(CN3C(=O)C(=O)c4ccccc43)C(c3ccc(C)cc3)C2)cc1 (configuration not stated) | i | 0.56µM | i | i
Cc1ncc(CC(=O)n2cc(C(=O)c3cc(F)ccc3O)cn2)s1 | i | 7.9µM | i | i
O=C1CCCN1CCC1CCN(C2CC(=O)N(c3ccc(Cl)cc3)C2=O)CC1 (configuration not stated) | i | 20µM | i | i
O=C(O)c1cc(=O)c2ccc(Cl)cc2[nH]1 | 28µM! | i | i | nt
